Screening data deposited in PubChem by National Center for Advancing Translational Sciences (NCATS).
The list is not random: actives were taken first. Their share in the collection is about 15%.
ALOX12 inh – ALOX12 (human) lipoxygenase inhibition; AID 1671190; Potency, µM (top dose mostly 108 µM), without a hit: at the highest dose activity change, negative = inhibition, most hits filed as inhibitors; hit rate 1.1% among 580,000; purified 12hLO, xylenol orange hydroperoxide absorbance; P18054
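Hydroperoxide product was detected by ferrous iron/xylenol orange as the 573 to 405 nm absorbance ratio. Arachidonic acid at 40 uM (final) was turned over for 30 min at room temperature by 150 nM human 12hLO, pH 7.0 Hepes buffer, after 15 min compound preincubation.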
RORgamma inh – inhibitors of mouse ROR gamma transcriptional activity; P51450; Drosophila S2 Gal4-RORgamma UAS-luciferase reporter, 20 h; Potency, µM (doses to about 53.6 µM), inactives show at the highest dose activity change, negative = inhibition, usual class: inhibitors; hit rate 5.4% among 310,000; note: nearly all actives have a fitted effect of over 60% in size
Target sequence (P51450 whole entry, looked up, the tested form may be a part): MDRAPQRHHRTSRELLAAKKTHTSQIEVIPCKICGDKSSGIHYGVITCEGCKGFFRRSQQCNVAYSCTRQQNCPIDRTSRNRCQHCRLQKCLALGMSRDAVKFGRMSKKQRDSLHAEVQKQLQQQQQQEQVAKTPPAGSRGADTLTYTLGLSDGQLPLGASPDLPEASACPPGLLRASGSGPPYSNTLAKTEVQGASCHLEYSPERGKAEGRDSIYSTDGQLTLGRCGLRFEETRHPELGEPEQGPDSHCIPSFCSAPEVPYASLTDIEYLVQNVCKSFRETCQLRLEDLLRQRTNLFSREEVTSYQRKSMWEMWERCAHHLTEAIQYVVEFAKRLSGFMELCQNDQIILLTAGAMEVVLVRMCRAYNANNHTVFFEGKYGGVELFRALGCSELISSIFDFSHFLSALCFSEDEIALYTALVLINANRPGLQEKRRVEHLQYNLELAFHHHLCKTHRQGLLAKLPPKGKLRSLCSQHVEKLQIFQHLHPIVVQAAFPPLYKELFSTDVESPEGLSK
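ROR gamma transcriptional activity was tracked as Gal4-UAS luciferase output in stably transfected Drosophila Schneider cells, with compound added 1 hr before 700 uM copper sulfate induction and a 20 hr ambient-temperature incubation.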
ELG1 repair inh – blocks ELG1-dependent DNA repair in HEK293T cells; HEK293T ELG1-luciferase reporter, luminescence, 16 h; DNA damage induced by 5-fluorouridine; Potency, µM (series often up to 46.1 µM), for inactives: at the top dose activity change, negative = inhibition, most hits filed as inhibitors; hit rate 2.3% among 330,000; AID 504467; note: nearly all actives have a fitted effect of over 55% in size
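HEK293T cells expressing luciferase-tagged ELG1 (2,000/well) received 5-Fluorouridine plus compound or DMSO for 16 hr at 37 °C. Luciferase was read by ONE-Glo luminescence after 30 min at room temperature.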
VP16 counter – inhibits Gal4-VP16 luciferase reporter, ROR gamma counter-screen; Drosophila S2 Gal4-VP16 UAS-luciferase, luminescence, 20 h; Potency, µM (top dose mostly 53.6 µM), inactives show at the top dose activity, negative = inhibition, usual class: inhibitors; hit rate 3.5% among 310,000;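 note: Gal4-VP16 expression switched on by copper sulfate through the metallothionein promoter; nearly all actives have a fitted effect of over 50% in size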
TDP1 cell CPT – growth inhibition of DT40 Tdp1-/-;hTDP1 cells with camptothecin (screen for TDP1 inhibitors); hit rate 12% among 420,000; AID 686979; Potency, µM (top dose mostly 46.2 µM), inactives show top-dose activity change, negative = growth inhibition, usual class: inhibitors; chicken DT40 Tdp1-/-;hTDP1 cells + 20 nM CPT, ATP luminescence, 48 h; note: nearly all actives have a fitted effect of over 55% in size
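Chicken DT40 Tdp1-/- cells complemented with human TDP1, 400 cells/well, exposed to compounds plus 20 nM camptothecin for at least 48 h at 37 C; viability read as ATP content by CellTiter-Glo luminescence.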
DT40 TDP1 no CPT – qHTS for Inhibitors of human tyrosyl-DNA phosphodiesterase 1 (TDP1): qHTS in cells in absence of CPT. DT40 Tdp1-/- hTDP1 cells, no CPT, ATP luminescence, 48 h. Potency, µM (highest dose often 46.2 µM), inactives show top-dose activity change, negative = growth inhibition, hits mostly inhibitors. hit rate 15% among 420,000. AID 686978, 2013; note: nearly all actives have a fitted effect of over 55% in size
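Readout: luminescence from CellTiter-Glo after 30 min in the dark at RT. Cells: DT40 Tdp1-/- with stable hTDP1, 400/well. Exposure: compounds alone, ≥48 hr, 37 °C.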
Numbers without * were called inactive; ? = inconclusive; · = not tested or not shown; [ ] = dose if it differs, or a comment. Calls come from the whole dose curve; as a rule, active = well fitted curve in the direction sought with a large enough effect; inconclusive = small, poorly fitted or top-dose-only effect, or another doubt; inactive = no such curve, though single readings can be large; an effect the other way counts as inactive or inconclusive. % is set by controls: 0 for no effect and ±100 for the full control effect; potency is the fitted concentration of half-maximal effect.

SMILES	ALOX12 inh	RORgamma inh	ELG1 repair inh	VP16 counter	TDP1 cell CPT	DT40 TDP1 no CPT
COc1ccc(NC(=O)CSc2nnc(-c3ccccc3C)n2N)cc1OC	-2.1%	?	0.1%	1.2%	-7.7%	-1.9%
CN(C)C(CNC(=O)c1cc(=O)[nH]c2ccccc12)c1ccc(F)cc1 (stereo not given)	37.5%	·	·	·	·	·
Cc1nc2c3ccccc3n(Cc3ccccc3F)c2s1	-2.5%	-38.8%	?	1.9%	?	?
Cc1c(-c2nc(N)nc(Nc3ccc(F)cc3)n2)oc2ccccc12	0.0%	-26.9%	?	-16.7%	?	?
Cc1ccc(CNC2CC2)cc1	-5.6%	·	·	·	·	·
COc1cccc(C(=O)Nc2cc(NC(=O)c3cccs3)ccc2C)c1OC	-2.3%	16.4%	16.4µM*	-4.7%	?	?
COc1ccc(-c2csc(NC(=S)NC(=O)c3ccco3)n2)cc1	1.5%	7.08µM*	?	-1.6%	-5.4%	3.2%
CC1=C(C(=O)Nc2ccccc2)C(c2ccc(Br)cc2)N2C(=O)CSC2=N1 (stereo not given)	1.0%	·	·	·	·	·
COC(=O)C1=C(C)N(Cc2ccco2)C(=O)N[C@@H]1c1cccc(C(F)(F)F)c1	·	8.0%	5.6%	-7.1%	·	·
CC(=O)c1c(C)[nH]c(C(=O)Cn2cnc3ccccc3c2=O)c1C	-23.7%	·	·	·	·	·
COc1ccc(-c2nc(S(=O)(=O)c3ccccc3)c(N3CCN(C)CC3)o2)cc1	-15.9%	·	·	·	?	?
CN(Cc1ccc(-c2ccccc2)cc1)Cc1nccs1	37.5%[176 µM]	·	·	·	·	·
CC(=O)NC1=NC(=O)/C(=C/c2cn(C(C)=O)nc2-c2ccccc2)S1	-28.2%	13.4%	20.6µM*	11.8%	?	?
CCN(c1ccccc1)S(=O)(=O)c1cc(C(=O)Nc2cccc(Cl)c2)ccc1F	13.1%	14.5%	23.1µM*	-18.7%	?	?
CC1=C(C(=O)OC(C)C)C(c2ccc(Cl)cc2Cl)CC(=O)N1 (stereo not given)	24.4%	·	·	·	·	·
Cc1c(NC(=S)N/N=C\c2ccccc2O)c(=O)n(-c2ccccc2)n1C	-3.7%	?	?	-21.4%	?	20.6µM*
COc1c(C)cccc1C(=O)NC(=S)Nc1ccccc1N1CCCC1	?	10µM*	23.1%	20µM*	?	-15.1%
O=C(Nc1nccs1)NC1CC(=O)N(c2cccc(F)c2)C1 (stereo not given)	0.4%	·	·	·	·	·
Cn1cc(C(=O)c2ccc(F)cc2)cc1-c1nc2ccccc2n1C	0.0%	-10.7%	?	-8.8%	?	16.4µM*
CC1=NNC(=O)/C1=C\c1cn(-c2ccccc2)nc1-c1cccs1	?	?	?	4.47µM*	2.59µM*	2.59µM*
COc1ccc(C)cc1S(=O)(=O)N1CCN(S(=O)(=O)c2cc(C)ccc2OC)CC1	0.0%	-6.7%	1.5%	-5.9%	-13.0%	-14.6%
CCNc1ccc(C(=O)OCC)cc1NC(=O)c1cccc(N(C)C)c1	1.0%	0.7%	?	22.0%	3.26µM*	2.59µM*
NC(C(=O)O)C1ON=C(Cl)C1O (stereo not given)	?	·	·	·	5.8µM*	5.8µM*
Cc1ccc(S(=O)(=O)NCc2ccccc2)cc1C(=O)N(C)CC(=O)Nc1c(Cl)cccc1Cl	?	·	?	·	23.1µM*	?
Cc1cc(C(=O)N2c3ccccc3CC2c2nnc(C(C)C)o2)nn1C (stereo not given)	16.0%	·	·	·	·	·
SMILES	ALOX12 inh	RORgamma inh	ELG1 repair inh	VP16 counter	TDP1 cell CPT	DT40 TDP1 no CPT
C[C@@H]1CCCCO[C@H](CN(C)C(=O)Nc2cccc3ccccc23)[C@@H](C)CN([C@H](C)CO)C(=O)c2cc(NC(=O)c3ccccc3)ccc2O1	-6.6%	·	·	·	4.61µM*	3.66µM*
CC[n+]1ccc(/C=C/c2c[nH]c3ccccc23)cc1	?	14.9%	?	12.6µM*	2.31µM*	2.06µM*
CCOc1ccc(-c2cc(C(=O)NC(C)CC)c3ccccc3n2)cc1 (stereo not given)	2.5%	·	·	·	·	·
CCOC(=O)c1sc(NC(=O)c2ccccc2OCC)nc1C	5.6%	-23.0%	4.8%	4.3%[10 µM]	20.6µM*	?
COc1ccc(-c2cc(C(=O)Nc3ccc(S(=O)(=O)Nc4onc(C)c4C)cc3)c3ccccc3n2)cc1OC	?	-0.3%	?	-5.1%	8.5%	-4.5%
CCN(CCNC(=O)CN(C)S(=O)(=O)c1cccc2nsnc12)c1ccccc1	-3.0%	26.0%	23.1µM*	12.0%	-27.9%	?
O=S1(=O)N[C@H](Cc2ccccc2)COc2cc(N3CCN(Cc4ccccc4F)CC3)ccc21	-1.2%	·	·	·	?	16.4µM*
COc1ccccc1-c1cnc(C(O)c2cc(C)ccc2C)[nH]1 (stereo not given)	4.8%	·	·	·	25.9µM*	?
CCn1c2c(c(=O)n3ncc(C(=O)Nc4ccc(F)cc4Cl)c13)CN(Cc1ccc(OC)cc1)CC2	?	·	·	·	?	23.1µM*
Fc1ccccc1NC(=S)NCCc1ccc(Cl)cc1	39.8µM*	8.91µM*	?	?	?	-24.1%
COc1cc(=O)n2c(c1C(=O)Nc1ccc(Br)cc1F)CCCC2	20µM*	·	·	·	·	·
CCOC(=O)N(O)c1ccc(C=Cc2ccccc2)cc1	-16.3%	·	·	·	11.6µM*	14.6µM*
CN(CC(=O)Nc1ccc(Cl)c(C(F)(F)F)c1)S(=O)(=O)c1cnc[nH]1	-10.4%	·	·	·	14.6µM*	14.6µM*
Cc1ccncc1C(=O)N1CCCN(C(=O)C2CC2)C(c2ccccc2)CC(=O)NCC1 (stereo not given)	29.2%	·	·	·	·	·
Cc1ccnc(NCn2nnc3ccccc32)c1	2.7%	1.0%	-2.2%	-1.3%	16.4µM*	?
O=S1(=O)CC(N2CCCCC2)CN1Cc1cn(Cc2ccc(Cl)cc2)nn1 (stereo not given)	0.0%	·	·	·	4.5%	-27.1%
Cc1ccc(-c2cc(C(=O)NCCc3ccccc3)c3ccccc3n2)cc1C	-13.3%	·	·	·	20.6µM*	?
COc1ccc(CNC(=O)[C@H](C)NC(=O)c2cc3c(OC)ccc(OC)c3[nH]2)cc1	-10.6%	·	·	·	·	·
Cn1ccnc1SCc1ccc([N+](=O)[O-])cc1	0.0%	-26.7%	11.8%	1.8%	-3.2%	11.7%
COc1cc(C)c(NC(=O)c2cc(C3CC3)nc3c2cnn3C(C)C)cc1OC	-24.1%	·	?	·	?	16.4µM*
Cc1ccc(C(=O)Nc2ccc(Nc3ccccc3)cc2)cc1C	0.3%	·	·	·	20.6µM*	20.6µM*
N#Cc1cccc(Nc2c3c(nc4ccccc24)CCC3)c1	0.5%	-31.9%	?	0.7%	?	?
